Only some compounds are listed: those with a hit (about 3.6% of all), similar ones and a draw of the others.
Pf apPOL block: Pf-apPOL inhibitors, biochemical, fluorescence; AID 1794808, 2022; 210,000 compounds, 0.25% hits; Recombinant Pf-apPOL, molecular beacon fluorescence, 1.5 h; Plasmodium falciparum apicoplast DNA polymerase (apPOL); inhibition, % at 10 µM
mHTT-CaM PPI inh: mutant huntingtin-calmodulin interaction inhibitors – biochemical, AlphaScreen, primary screen; AlphaScreen His-mHTT/GST-CaM binding, luminescence; P42858; inhibition, % at 15 µM; 190,000 compounds, 3.6% hits;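 further: 0% = both proteins with DMSO and 100% = one protein alone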
* = called active by the depositor; x = no result shown; ! = a repeat was not active. No stated cut-off is given here; in the data, active means inhibition above about 50%; inactive means the rest.

SMILES	Pf apPOL block	mHTT-CaM PPI inh
Cc1ccc(C2=NN(C(=O)CN3CCCC3)C(c3ccc4c(c3)OCO4)C2)cc1 (stereo not given)	-7	32
COC(=O)C1=C(N)Oc2cc(C)oc(=O)c2C1c1cc(OC)c(OC)c(OC)c1 (stereo not given)	-6	4
CNC(=O)CSc1ncc(-c2ccc(Br)cc2)n1Cc1ccccc1	-8	69*
OC(COc1ccc2oc3c(c2c1)CCCC3)CN1CCN(c2ccccc2)CC1 (stereo not given)	-2	28
COc1ccc(C)cc1NC(=O)N1CCC2(CC1)NC(=O)c1ccc(Cl)cc1N2C	-2	34
CCOc1ccccc1C(=O)Nc1nnc(CCc2ccccc2)s1	-2	0
O=C1NC2(CCN(Cc3ccccc3)CC2)N=C1c1cccc(F)c1	-5	16
O=C(c1ccc2c(c1)OCO2)N1CCc2c(nc3cc(-c4ccccc4)[nH]n3c2=O)C1	-1	-1
O=C1Nc2ccc(F)cc2/C1=C\c1c(Cl)cccc1Cl	-3	100*
COc1cccc(C2C=C(c3ccc(Cl)cc3)Nc3nnnn32)c1OC (stereo not given)	0	3
CCc1nnc(NC(=O)c2cc(OC)c(OC)c(OC)c2Br)s1	80*	6
O=C(Nc1ccc(Br)cc1)C1CCC(N2C(=O)c3ccccc3C2=O)CC1 (stereo not given)	-5	-1
NC(=O)C1CCN(Cc2cncc(-c3ccc4ccccc4c3)c2)CC1	-6	43
Brc1ccc2[nH]c3nc4ccccc4nc3c2c1	1	-3
Cc1[nH]c2ccccc2c1C(C[N+](=O)[O-])c1ccco1 (stereo not given)	-4	37
Cc1ccccc1OCC(=O)N1CCN(C2=CC3=NCC(C)N3C=N2)CC1 (stereo not given)	1	100*
COc1ccc(NC(=O)N2CCCC3(C2)Nc2ccccc2NC3=NC(C)(C)C)c(C)c1 (stereo not given)	-7	25
O=C(c1cccc(Cl)c1)N1N=C(c2ccc(Cl)cc2)CC1(O)C(F)(F)F (stereo not given)	-2	-4
COc1ccccc1NC(=O)N1CCC(N2CCN(Cc3cccc(C)c3)C2=O)CC1	4	0
CCC(CO)NCC(O)CN1c2ccccc2Sc2ccccc21 (stereo not given)	-1	10
Cc1ccc(-c2nc(C(=O)N3CCN(C4CCCCC4)CC3)cs2)n1C	-3	70*
O=C(/C=C/c1ccc(-c2ccccc2[N+](=O)[O-])o1)c1ccco1	-4	71*
O=c1c([N+](=O)[O-])c(Cl)c2ccccc2n1-c1ccccc1	-2	100*
COc1ccc(C2Oc3ccc(Cl)cc3C3CC(c4ccco4)=NN32)cc1 (stereo not given)	-16	37
COc1ccc(-c2nc3cccnc3n2C2CCN(C(=O)NCc3ccc(F)cc3)C2)cc1 (stereo not given)	1	77*
SMILES	Pf apPOL block	mHTT-CaM PPI inh
COC(=O)c1ccc(OCC2c3cc(OC)c(OC)cc3CCN2C(=O)c2ccc(OC)cc2)cc1 (stereo not given)	-4	47
COc1ccc(Cl)cc1NC(=O)C1C2C=CC(O2)C1C(=O)O (stereo not given)	-18	1
O=C(c1ccco1)N1CCc2nc3cc(-c4ccccc4Cl)[nH]n3c(=O)c2C1	-1	2
Cc1ccccc1-n1[nH]c(C)c(C=Nc2cc([N+](=O)[O-])cc([N+](=O)[O-])c2O)c1=O	-2	53*
COc1ccccc1/C=C/C=C1\N=C(c2ccc(C)c(C)c2)OC1=O	-13	26
COCCn1c(-c2ccccc2)cnc1SCC(=O)Nc1ccccc1	-15	0
CCS(=O)(=O)N1CCc2ccc(NC(=O)c3cccs3)cc2C1	0	2
O=C1NC(=O)/C(=C/c2cc(Br)cc(Cl)c2O)S1	-2	60*
COc1ccccc1NC(=O)C1CCc2nc(N3CCOCC3)ncc2C1 (stereo not given)	-2	-1
Cc1cccc(NC(=O)c2ccc(NS(=O)(=O)c3c(C)n[nH]c3C)cc2)c1C	0	4
Cn1cc(CNC(=O)Nc2ccc(Cl)c(Cl)c2)cn1	1	4
O=C(Cc1csc(NC(=O)c2ncccn2)n1)NCc1ccccc1Cl	-18	98*
COc1ccc(S(=O)(=O)NC(CC(=O)NCc2cccnc2)c2ccco2)cc1 (stereo not given)	-4	-7
CCC(=O)N1N=C(c2ccc(C)cc2)CC1c1cc2cc(OC)ccc2nc1Cl (stereo not given)	6	-1
CCn1c(C2CCN(C(=O)c3ccsc3)C2)nc2cccnc21 (stereo not given)	-1	-2
O=C(Nc1ccc(Cl)c(-c2nc3ncccc3o2)c1)c1sc2ccccc2c1Cl	-3	4
Cc1ccc(N2C(=O)NC3CC2(C)Oc2ccc(Cl)cc23)cc1F (stereo not given)	5	23
CCc1cccc(C)c1NC(=O)COc1cc(C)cc(C)c1	-1	-5
O=C(NCc1ccco1)C(=O)NCC1OCCN1S(=O)(=O)c1ccc([N+](=O)[O-])cc1 (stereo not given)	-1	9
C=CCOc1ccc(/C=C2\C(=O)NN(c3ccc(C)c(Cl)c3)C2=O)cc1OC	-1	10
COCCN1C(=O)c2ccccc2C(C(=O)N(C)c2ccc(C(C)C)cc2)C1c1ccc(F)cc1 (stereo not given)	-2	57*
CCCn1cnnc1C1CCN(C(=O)c2ccco2)CC1	-1	2
Cc1nnc2c(NC(=O)c3ccccn3)cccn12	-16	31
CCC(=O)Nc1nc(C)c(-c2csc(Nc3cc(C)ccn3)n2)s1	-3	35
O=C(c1ccc(Cn2cncn2)cc1)N1CCN(c2ccc(Cl)cc2)CC1	-11	5
SMILES	Pf apPOL block	mHTT-CaM PPI inh
CC(=O)N1CC(=O)NC(=Cc2ccco2)C1=O	7	x
N#CC1=C(N)N(c2ccc(Br)cc2F)C2=C(C(=O)CCC2)C1c1ccsc1 (stereo not given)	2	12
Cc1c(F)cccc1NC(=O)c1cnc(-c2ccc(F)cc2)nc1-c1ccncc1	77*	13
O=C1CCc2cc(NC(=O)c3ccccc3F)ccc2N1	2	4
CCN(CC)c1nc(C(=O)N2CCC(C)CC2)nc2nc(C)cc(C)c12	0	-12
N#COc1ccc(Oc2ccc(OC#N)cc2)cc1	-29	97*
CCOCCCNC(=O)C1CCN(Cc2cc3ccccc3n2Cc2ccccc2)CC1	1	76*
Cc1cc(Cl)ccc1NC(=O)C1CCCN(c2ncnc3c2nc2n3CCCCC2)C1 (stereo not given)	0	13
CC(=O)N(CCN1CCOCC1)c1nc2c(C)cc(Cl)cc2s1	-1	10
O=Cc1cc(Br)c(Sc2ccc(Cl)cc2)o1	-6	61*
COc1cc2c(cc1OC)C(COc1ccccc1OC)N(C(=O)c1ccccc1OC)CC2 (stereo not given)	-6	37
COc1ccc(Nc2nc(N)nc(CN3CCN(c4ccccc4)CC3)n2)cc1	-4	54*
COCCCN1COc2ccc3c(=O)c(-c4ccc(Cl)cc4)coc3c2C1	-30	-3
COc1cccc(/C=C2/C(=O)N(c3ccc(Cl)c(Cl)c3)N=C2C)c1O	-5	60*
COc1ccc(N2C(=O)C3CCCN3C2c2ccccc2OC)cc1 (stereo not given)	22	-7
COc1cc(OC)c(CNc2ccc3cn[nH]c3c2)cc1Br	-3	55*
